The values that follow come from the supplement of paper PMC8728848.

Only a selection was taken, and the strongest signals are over-represented in it overall.

Holding throughout (assay): glycan array binding signal (z-score within array); higher = stronger binding
Settings in all cases: glycan notation: IUPAC condensed, linker removed

In assay [1] the target is Fuc(a1-2)Gal(b1-3)GlcNAc(b1-2)Man(a1-3)[Fuc(a1-2)Gal(b1-3)GlcNAc(b1-2)Man(a1-6)]Man(b1-4)GlcNAc(b1-4)[Fuc(a1-6)]GlcNAc. In a few lines:
(§1)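 Glycan array data were curated from 3228 arrays in the Consortium for Functional Glycomics database and kept only where the protein sequence was available. Glycan names were converted to IUPAC-condensed notation, and columns mapping to the same glycan were averaged. The binding signal is a within-array Z-score, averaged across arrays of the same protein sequence at different concentrations or buffers and across linkers. Negative Z-scores can be read as non-binding.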

The target of assay [2] is Fuc(a1-2)Gal(b1-3)[Fuc(a1-4)]GlcNAc(b1-3)[Fuc(a1-3)[Gal(b1-4)]GlcNAc(b1-6)]Gal(b1-4)Glc. In a few lines: as §1
Assay [3] addresses Fuc(a1-2)Gal(b1-3)[Fuc(a1-4)]GlcNAc(b1-3)[Gal(b1-4)GlcNAc(b1-6)]Gal(b1-4)Glc. In a few lines: as §1
In assay [4] the target is Fuc(a1-2)Gal(b1-4)[Fuc(a1-3)]GlcNAc(b1-3)GalNAc. In a few lines:
as §1

In assay [5] the target is Fuc(a1-2)[Gal(a1-3)]Gal(b1-4)Glc. In a few lines:
as §1

Assay [6] addresses Fuc(a1-2)[Gal(a1-3)]Gal(b1-4)GlcNAc(b1-3)GalNAc. An outline of the steps:
as §1

The target in assay [7] is Fuc(a1-2)[GalNAc(a1-3)]Gal. In a few lines: as §1
The target in assay [8] is Fuc(a1-2)[GalNAc(a1-3)]Gal(b1-3)GlcNAc(b1-3)GalNAc. In a few lines: as §1
The target in assay [9] is Fuc(a1-2)[GalNAc(a1-3)]Gal(b1-4)[Fuc(a1-3)]GlcNAc. An outline of the steps: as §1
In assay [10] the target is Fuc(a1-2)[GalNAc(a1-3)]Gal(b1-4)[Fuc(a1-3)]GlcNAc(b1-3)GalNAc. An outline of the steps: as §1
The target in assay [11] is Fuc(a1-2)[GalNAc(b1-3)]Gal. In a few lines:
as §1

For assay [12], the target named is Fuc(a1-3)[Gal(b1-4)]Glc6S. In a few lines:
as §1

Assay [13] concerns the target Fuc(a1-3)[Gal(b1-4)]GlcNAc(b1-3)GalNAc. In a few lines: as §1
The target of assay [14] is Gal(b1-3)[Fuc(a1-4)]GlcNAc(b1-2)Man(a1-3)[Gal(b1-3)[Fuc(a1-4)]GlcNAc(b1-2)Man(a1-6)]Man(b1-4)GlcNAc(b1-4)GlcNAc. In a few lines:
as §1

Assay [15] addresses Gal(b1-3)[Fuc(a1-4)]GlcNAc(b1-2)Man(a1-3)[Gal(b1-3)[Fuc(a1-4)]GlcNAc(b1-2)Man(a1-6)]Man(b1-4)GlcNAc(b1-4)[Fuc(a1-6)]GlcNAc. In a few lines:
as §1

Assay [16] has as its target Gal(b1-4)Glc6S. In a few lines: as §1
For assay [17], the target named is Gal(b1-4)GlcNAc(b1-2)[Gal(b1-4)GlcNAc(b1-4)]Man(a1-3)[GlcNAc(b1-4)][Gal(b1-4)GlcNAc(b1-2)Man(a1-6)]Man(b1-4)GlcNAc(b1-4)GlcNAc. An outline of the steps: as §1
The target of assay [18] is Gal(b1-4)GlcNAc(b1-3)Gal(b1-4)[Fuc(a1-3)GlcNAc(b1-6)]Gal(b1-4)Glc. An outline of the steps: as §1
The target in assay [19] is Gal3S6S(b1-4)GlcNAc6S. In a few lines:
as §1

The target in assay [20] is GalNAc(a1-3)GalNAc(b1-3)Gal(a1-4)Gal(b1-4)Glc. In a few lines: as §1
The target in assay [21] is GalNAc(b1-6)GalNAc. An outline of the steps: as §1
Assay [22] has as its target Glc(a1-6)Glc(a1-6)Glc. In a few lines:
as §1

Assay [23] has as its target GlcA(b1-3)GlcNAc. In a few lines:
as §1

The target in assay [24] is GlcNAc(a1-4)Gal(b1-4)GlcNAc(b1-3)Gal(b1-4)GlcNAc(b1-3)Gal(b1-4)GlcNAc. In a few lines: as §1
Assay [25] addresses GlcNAc(b1-2)Man(a1-3)[GlcNAc(b1-2)Man(a1-6)]Man(b1-4)GlcNAc(b1-4)GlcNAc. An outline of the steps:
as §1

For assay [26], the target named is GlcNAc(b1-3)Gal(b1-4)GlcNAc(b1-3)Gal(b1-4)GlcNAc. An outline of the steps: as §1
The target in assay [27] is GlcNAc(b1-3)GalNAc. In a few lines: as §1
Assay [28] deals with GlcNAc(b1-3)[GlcNAc(b1-4)][GlcNAc(b1-6)]GlcNAc. An outline of the steps: as §1
In assay [29] the target is Kdn(a2-3)Gal(b1-3)GlcNAc. An outline of the steps:
as §1

For assay [30], the target named is Man(a1-2)Man(a1-3)[Man(a1-2)Man(a1-6)]Man(a1-6)[Man(a1-2)Man(a1-2)Man(a1-3)]Man. In a few lines: as §1
Assay [31] addresses Man(b1-4)GlcNAc. In a few lines: as §1
In assay [32] the target is Neu5Ac(a2-3)Gal(b1-4)[Fuc(a1-3)]GlcNAc(b1-3)GalNAc. In a few lines:
as §1

The target in assay [33] is Neu5Ac(a2-3)[GalNAc(b1-4)]Gal(b1-4)GlcNAc. An outline of the steps: as §1
Assay [34] has as its target Neu5Ac(a2-6)Gal(b1-4)GlcNAc. An outline of the steps: as §1
For assay [35], the target named is Neu5Ac(a2-8)Neu5Ac(a2-8)Neu5Ac. An outline of the steps: as §1
Assay [36] deals with Neu5Ac(a2-6)Gal(b1-4)GlcNAc(b1-2)Man(a1-3)Man(b1-4)GlcNAc(b1-4)GlcNAc. In a few lines:
as §1

The target in assay [37] is Neu5Ac(a2-6)GalNAc. An outline of the steps:
as §1

Assay [38] concerns the target Neu5Ac(a2-6)GalNAc(b1-4)GlcNAc. An outline of the steps: as §1
The target in assay [39] is Neu5Ac(a2-8)Neu5Ac(a2-8)Neu5Ac(a2-8)Neu5Ac(a2-3)[GalNAc(b1-4)]Gal(b1-4)Glc. An outline of the steps: as §1
Assay [40] deals with Neu5Ac(b2-6)Gal(b1-4)GlcNAc. In a few lines:
as §1

In assay [41] the target is Neu5Gc(a2-3)Gal(b1-4)GlcNAc. An outline of the steps: as §1

B1: pullulanase (Streptococcus pyogenes), Q8KLP1 (protein)
chain: MKKKVNQGSKRYQYLLKKWGIGFVIAATGTVMLGCIPSILTHQVAAKTIVGLARDEAQQGDGNAKSGDGFQSSSKEAKPVLDSSSANPASIAEHHLRMHFKTLPAGESLGSLGLWVWGDVDQPSKDWPNGAITMTKAKKDDYGYYLDVPLAAKHRQQVSYLINNKAGENLSKDQHIPLLTPKMNEVWIDENYHAHAYRPLKKGYLRINYHNQSGHYDNLAVWTFKDVKTPTTDWPNGLDLSHKGPYGAYVDVPLKEGANEIGFLILDKSKTGDAIKVQPKDYLFKELDNHTQVFVKDTDPKVYNNPYYIDQVSLKGAEQTTPNEIKAIFTTLDGLDEDAVKQNIKITDKAGKTVAIDELTLDKDKSVMTLKGDFKAQGAVYTVTFGEVSQVARQSWQLKDKLYAYDGELGATLAKDGSVDLALWSPSADSVKVVVYDKQDQTKVVGQADLTKSDKGVWRAHLTSDSVKGISDYTGYYYLYEITRGQEKVMVLDPYAKSLAAWNDATATDDIKTAKAAFIDPSKLGPTGLDFAKINNFKKREDAIIYEAHVRDFTSDKALEGKLTHPFGTFSAFVEQLDYLKDLGVTHVQLLPVLSYFYANELDKTRSTAYTSSDNNYNWGYDPQHYFALSGMYSANPNDPALRIAELKNLVNEIHKRGMGVIFDVVYNHTARTYLFEDLEPNYYHFMNADGTARESFGGGRLGTTHAMSRRILVDSITYLTREFKVDGFRFDMMGDHDAAAIEQAFKAAKAINPNTIMIGEGWRTYQGDEGKKEIAADQDWMKATNTVGVFSDDIRNTLKSGFPNEGTAAFITGGAKNLEGLFKTIKAQPSNFEADAPGDVVQYIAAHDNLTLHDVIAKSINKDPKVAEEEIHKRIRLGNTMILTAQGTAFIHSGQEYGRTKQLLNPDYKTKVSDDKVPNKATLIDAVAQYPYFIHDSYDSSDAVNHFDWAKATDSIAHPISNQTKAYTQGLIALRRSTDAFTKATKAEVDRDVTLITQAGQDGIQQEDLIMGYQTVASNGDRYAVFVNADNKTRKVVLPQAYRYLLGAQVLADAEQVGVTAIAKPKGVQFTKEGLTIDGLTALVLKVSSKTANPSQQKSQTDNHQTKTPDGSKDLDKSLMTRPKRAKTNQKLPKTGEAPSKGLLAAGVALLLLAISLLMKRQKD
On to B1, for which the “glycan array binding signal (z-score)” value in [1] is 1.26; in assay [2], 4.09; in assay [3] it was -1.13; in assay [4], 3.14; in assay [5], -0.403; in assay [6] it was -0.009. Also, the “glycan array binding signal (z-score)” value in [7] is -0.236; in assay [8], 2.51; in assay [9] it was -0.025; in assay [10], 1.05; in assay [11] it was -0.628; in assay [12], -0.252. Also, the “glycan array binding signal (z-score)” value in assay [13] was 0.189; in assay [14] it was 6.24; in assay [15], 2.86; in assay [16], -0.375; in assay [17], 0.829; in assay [18], -0.926. Moreover, the “glycan array binding signal (z-score)” value is -0.367 in assay [19]; -1.28 in assay [20]; -0.145 in assay [21]; 2.49 in assay [22]; 2.61 in assay [23]; 0.594 in assay [24]. Moreover, the “glycan array binding signal (z-score)” value in [25] was -0.014; in assay [26], -1.14; in assay [27] it was 0.154; in [28], -0.834; in [29], -0.039; in assay [30], 0.204. The “glycan array binding signal (z-score)” value in assay [31] was 0.398; in [32] it was 2.87; in assay [33] it was -0.879; in assay [34] it was 2.52; in assay [35], -0.738.

B2: RS2L (Ralstonia solanacearum), B5RXL5_RALSO (protein)
chain: MAQQGVFTLPANTSFGVTAFANAANTQTIQVLVDNVVKATFTGSGTSDKLLGSQVLNSGSGAIKIQVSVNGKPSDLVSNQTILANKLNFAMVGSEDGTDNDYNDGIAVLNWPLG
As for B2, the “glycan array binding signal (z-score)” value in assay [36] is -0.245; in assay [37], -0.244; in [38], -0.242; in assay [35] it was -0.243; in assay [39], -0.22; in assay [40], -0.252. The “glycan array binding signal (z-score)” value in assay [41] was -0.242.
